Test results: the OligoGym collection

Biological target: RILPL1
Experiment: pooled miR-30 sensor sort-seq; sequence = guide strand
Conditions: shRNA
Further: reference of the scale not given here.

Sequence | sensor-assay potency score (higher = more potent)
TCCTGCAGCAAGAACACCTTGG | -0.555
TAAATAAACATTTCTTTAGAGT | -1.18
TTGCGCTCCTTCTCGATGCGGT | -0.346
TTAGAAACAGTGATAGCCCTGG | 0.299
TTCAGGGTGCATCTGCACCGAG | -0.831
TTTGGCTTAAAGAAGCTTGTGT | 0.806
TATTCGGTTTTCCTCTTCCATT | -1.63
TGAGAAGTTGACATCCTTGTGG | 0.201
TTGTTTGTCCACCACCTCCTTC | -0.987
TTGGCGCGGATCTCGTCGCGTT | -1.09
TCATCTATTAGAAACAGTGATA | -1.01
TTGGACTTGAGCTCGTTCCTCT | -0.104

Biological target: RIMKLA
Experiment: as above
Conditions: shRNA

Sequence | sensor-assay potency score (higher = more potent)
TAATGTTGTAGCCAGGTTCGGG | -0.494
AAGCATAGAGCCTATGACCTGG | 0.485
TCACTGTCTGACTGCACTGAGG | -1.83
TTGGACTCGACAGTCCTGGGAG | 0.0465
TCACACACCACAAAGGAGCCAT | 0.0799
TAGCATTTGCCTCACACACCAC | -0.761
TAGGAAGCCAACATTAGCATTT | -1.24
TTTCACTAGAGGTAGACCCACT | -0.539
TTGATGGTATAGACGCTCTCTG | -0.814
TGTCTGACTGCACTGAGGGTGT | -0.858
TAGTCCTCGCGGATGCGCCGGT | -0.762
ATCAATGCCACAGAAGTCCATG | -1.18

Biological target: RIN3
Experiment: as above
Conditions: shRNA

Sequence | sensor-assay potency score (higher = more potent)
TAGATGAGTTTGCAGGTCTTGA | -0.805
ATCTCCTGCAGCATCTCCGTGC | -0.98
TTGCCAACAACTGGAACCGGAC | -1.3
TTGAGCTGGGTCATCATGGTGC | 0.23
TTTGATGAGCTTCTCCAGGATG | -0.966
TAACTGGTTCTCCTTGAGCTGC | -1.24
TGTTTTGATGAGCTTCTCCAGG | -1.05
TGTCTAGCTGCTTCTTGCCGGG | -0.191
TTTGCCAACAACTGGAACCGGA | -0.35
TTCCTTAATGGTGTATTCGAGC | -0.939
TATTCGAGCACCTCGGCCGAGC | -1.09
TAAGTCTCTACTGACACAGTAG | -0.266

Biological target: RIT1
Experiment: as above
Conditions: shRNA

Sequence | sensor-assay potency score (higher = more potent)
TTGGTGACCTGTCTTAGCTGTT | -0.52
TTATAAGCATCTTCAATGGTGG | -0.101
TTAGCCTCTTCCATACACTGTT | -0.476
TAGCCTCTTCCATACACTGTTT | -0.898
